Measurements published in the supplement of paper PMC3545927.
Some of the results follow. The hit rate among all sequences tested is not known here.

Molecular target: furin, P09958
Assay: furin cleavage Z-score vs untreated control; higher = more cleavage, active = 3.5 or more, inactive = 1 or less, 8 variable residues between constant flanks
In short: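 Abundance of DNA freed from bead-bound 8-mer peptide–cDNA fusions by purified furin was measured as sequencing read counts after PCR adapter tagging. Cutting ran 7.5, 15 or 30 min in 0.01 ml of 50 mM HEPES pH 7.5 with CaCl2 and NaCl at 1:10 enzyme:substrate. The cleavage Z-score expresses these log counts against furin-free reactions after lowess adjustment and median absolute deviation scaling.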

Sequence of furin, P09958 (P09958 whole entry): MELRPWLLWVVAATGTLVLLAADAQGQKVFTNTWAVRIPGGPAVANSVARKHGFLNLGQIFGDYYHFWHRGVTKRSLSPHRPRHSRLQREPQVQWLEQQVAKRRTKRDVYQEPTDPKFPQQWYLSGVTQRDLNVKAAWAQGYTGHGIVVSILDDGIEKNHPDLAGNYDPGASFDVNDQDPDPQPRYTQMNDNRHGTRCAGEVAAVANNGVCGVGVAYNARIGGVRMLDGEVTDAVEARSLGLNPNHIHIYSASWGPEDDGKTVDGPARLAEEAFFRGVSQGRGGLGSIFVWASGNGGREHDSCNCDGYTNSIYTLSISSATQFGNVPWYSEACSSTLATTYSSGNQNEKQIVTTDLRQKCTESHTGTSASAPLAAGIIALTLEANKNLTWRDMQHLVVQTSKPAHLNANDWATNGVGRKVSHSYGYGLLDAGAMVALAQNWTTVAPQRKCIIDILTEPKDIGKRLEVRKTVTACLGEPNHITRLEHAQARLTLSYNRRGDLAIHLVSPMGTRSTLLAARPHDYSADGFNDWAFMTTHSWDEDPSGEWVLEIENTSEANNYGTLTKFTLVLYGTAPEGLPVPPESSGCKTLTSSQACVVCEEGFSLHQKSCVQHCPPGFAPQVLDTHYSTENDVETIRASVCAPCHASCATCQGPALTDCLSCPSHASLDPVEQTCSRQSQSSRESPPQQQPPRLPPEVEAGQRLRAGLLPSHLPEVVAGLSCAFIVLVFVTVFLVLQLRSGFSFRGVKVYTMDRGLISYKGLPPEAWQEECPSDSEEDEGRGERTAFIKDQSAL

B1: HC140 (peptide)
chain: CAEVVPSTWVAGNASASA
furin cleavage Z-score (7.5 min): -0.678 (inactive) | furin cleavage Z-score (15 min): -0.107 (inactive) | furin cleavage Z-score (30 min): 0.5 (inactive)

B2: HC1533 (peptide)
chain: CAESAGVQEDAGNASASA
furin cleavage Z-score (7.5 min): -0.496 (inactive) | furin cleavage Z-score (15 min): -1.46 (inactive) | furin cleavage Z-score (30 min): -0.975 (inactive)

B3: HC305 (peptide)
chain: CAQLFTFSPRAGNASASA
furin cleavage Z-score (7.5 min): -0.105 (inactive) | furin cleavage Z-score (15 min): -0.574 (inactive) | furin cleavage Z-score (30 min): 0.219 (inactive)

B4: HC248 (peptide)
chain: CASIFLLALLAGNASASA
furin cleavage Z-score (7.5 min): -0.433 (inactive) | furin cleavage Z-score (15 min): -0.299 (inactive) | furin cleavage Z-score (30 min): -0.909 (inactive)

B5: HC434 (peptide)
chain: CAGNWFGCTWAGNASASA
furin cleavage Z-score (7.5 min): 2 | furin cleavage Z-score (15 min): 1.1 | furin cleavage Z-score (30 min): -0.112 (inactive)

B6: FS-1943 (peptide)
chain: CARAHRSVLAAGNASASA
furin cleavage Z-score (7.5 min): -0.832 (inactive) | furin cleavage Z-score (15 min): -0.15 (inactive) | furin cleavage Z-score (30 min): 2.24

B7: HC1428 (peptide)
chain: CAAVTHINSVAGNASASA
furin cleavage Z-score (7.5 min): -1.27 (inactive) | furin cleavage Z-score (15 min): -0.864 (inactive) | furin cleavage Z-score (30 min): -0.253 (inactive)

B8: FS-773 (peptide)
chain: CAFRSRSKRRAGNASASA
furin cleavage Z-score (7.5 min): 8.16 (active) | furin cleavage Z-score (15 min): 8.31 (active) | furin cleavage Z-score (30 min): 7.71 (active)

B9: FS-1239 (peptide)
chain: CANRKRNKKQAGNASASA
furin cleavage Z-score (7.5 min): 0.136 (inactive) | furin cleavage Z-score (15 min): 0.864 (inactive) | furin cleavage Z-score (30 min): 2.02

B10: FS-774 (peptide)
chain: CAFRSRSLREAGNASASA
furin cleavage Z-score (7.5 min): 5.16 (active) | furin cleavage Z-score (15 min): 6.5 (active) | furin cleavage Z-score (30 min): 6.69 (active)

B11: FS-3137 (peptide)
chain: CASRKRSFFRAGNASASA
furin cleavage Z-score (7.5 min): -0.305 (inactive) | furin cleavage Z-score (15 min): 2.22 | furin cleavage Z-score (30 min): 0.35 (inactive)

B12: FS-1240 (peptide)
chain: CANRKRSKRRAGNASASA
furin cleavage Z-score (7.5 min): 10.6 (active) | furin cleavage Z-score (15 min): 10.8 (active) | furin cleavage Z-score (30 min): 8.12 (active)

B13: FS-96 (peptide)
chain: CATCSRHKRRAGNASASA
furin cleavage Z-score (7.5 min): 4.62 (active) | furin cleavage Z-score (15 min): 7.75 (active) | furin cleavage Z-score (30 min): 7.17 (active)

B14: FS-1099 (peptide)
chain: CATRARSLRFAGNASASA
furin cleavage Z-score (7.5 min): -0.222 (inactive) | furin cleavage Z-score (15 min): 2.2 | furin cleavage Z-score (30 min): 1.03

B15: HC1360 (peptide)
chain: CADLSDGSWSAGNASASA
furin cleavage Z-score (7.5 min): -0.871 (inactive) | furin cleavage Z-score (15 min): -1.27 (inactive) | furin cleavage Z-score (30 min): -0.416 (inactive)

B16: FS-713 (peptide)
chain: CARRLRDKRRAGNASASA
furin cleavage Z-score (7.5 min): 0.73 (inactive) | furin cleavage Z-score (15 min): 2.01 | furin cleavage Z-score (30 min): 1.44

B17: FS-1161 (peptide)
chain: CARRQVWKRRAGNASASA
furin cleavage Z-score (7.5 min): 0.586 (inactive) | furin cleavage Z-score (15 min): 4.58 (active) | furin cleavage Z-score (30 min): 4.41 (active)

B18: FS-3261 (peptide)
chain: CARRIRFVGRAGNASASA
furin cleavage Z-score (7.5 min): 0.201 (inactive) | furin cleavage Z-score (15 min): 1.15 | furin cleavage Z-score (30 min): 3.25

B19: HC1645 (peptide)
chain: CAGWFTAGYSAGNASASA
furin cleavage Z-score (7.5 min): 0.812 (inactive) | furin cleavage Z-score (15 min): -0.589 (inactive) | furin cleavage Z-score (30 min): 0.435 (inactive)

B20: HC2229 (peptide)
chain: CAEVVTSTYVAGNASASA
furin cleavage Z-score (7.5 min): 0.886 (inactive) | furin cleavage Z-score (15 min): 0.18 (inactive) | furin cleavage Z-score (30 min): 0.589 (inactive)

B21: HC134 (peptide)
chain: CAEVVCSTWVAGNASASA
furin cleavage Z-score (7.5 min): -0.675 (inactive) | furin cleavage Z-score (15 min): -0.0617 (inactive) | furin cleavage Z-score (30 min): -0.318 (inactive)

B22: FS-899 (peptide)
chain: CAYDCRCKRGAGNASASA
furin cleavage Z-score (7.5 min): 0.698 (inactive) | furin cleavage Z-score (15 min): 0.0271 (inactive) | furin cleavage Z-score (30 min): 1.85

B23: FS-309 (peptide)
chain: CAVHHRPKRGAGNASASA
furin cleavage Z-score (7.5 min): 12 (active) | furin cleavage Z-score (15 min): 10.8 (active) | furin cleavage Z-score (30 min): 9.72 (active)

B24: FS-665 (peptide)
chain: CAILHRQKRGAGNASASA
furin cleavage Z-score (7.5 min): 12.5 (active) | furin cleavage Z-score (15 min): 12.9 (active) | furin cleavage Z-score (30 min): 9.04 (active)

B25: HC2406 (peptide)
chain: CAEVPCHRPMAGNASASA
furin cleavage Z-score (7.5 min): -0.721 (inactive) | furin cleavage Z-score (15 min): 1.03 | furin cleavage Z-score (30 min): -0.487 (inactive)

B26: HC486 (peptide)
chain: CARCDLEDRDAGNASASA
furin cleavage Z-score (7.5 min): 1.03 | furin cleavage Z-score (15 min): -0.684 (inactive) | furin cleavage Z-score (30 min): -1.47 (inactive)

B27: HC976 (peptide)
chain: CAVQNEITLTAGNASASA
furin cleavage Z-score (7.5 min): -0.158 (inactive) | furin cleavage Z-score (15 min): -0.101 (inactive) | furin cleavage Z-score (30 min): 0.696 (inactive)
